{"source": "PubChem BioAssay AID1259418", "about": "(Broad Institute, 2018)", "note": "Among all 3,400 compounds or so, about 840 (25%) were called active. Roughly 11% stayed inconclusive and do not appear here. The list is a sample of the results. Potency and affinity values are given separately. Unmarked numbers belong to inactive results.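 The calls were made as follows: active = fitted half-maximal concentration of signal decrease at or below twice the sample's top tested concentration; inconclusive = flat curve between -70 and -30 percent, or poor fit; inactive = flat within 30 percent, signal rise, or potency above limit.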", "data": [{"test": "T. gondii growth inhibition with IFN-gamma, dose response, cell-based, ME49Luc, HeLa, luciferase, 72 h (AID 1259418)", "settings": "T. gondii ME49Luc in IFN-y HeLa, hits give low values, -100% = high-dose IFN-γ control wells; at 19.5 µM unless noted", "values": [{"smiles": "CCc1c(C)sc2c1CCN(Cc1nc(-c3ccc(Cl)cc3)oc1C)C2c1ccccc1", "note": "(stereo not drawn)", "max activity": "38.9% [at 10 µM]"}, {"smiles": "CCc1ccccc1NC(=O)N1CCc2nc(-c3ccc(C)cc3)sc2C1", "max activity": "-16.8%"}, {"smiles": "Clc1ccc(-c2nc(N3CCN(Cc4ccc5c(c4)OCO5)CC3)c3ccccc3n2)cc1", "max activity": "21.6% [at 2.6 µM]"}, {"smiles": "O=C(Nc1ccc(Cl)cc1)Nc1ccc(-c2nc(-c3ccccc3)co2)cc1", "max activity": "-18.8% [at 2.6 µM]"}, {"smiles": "COc1ccc(N(Cc2nc(-c3ccc(C)cc3)oc2C)S(=O)(=O)c2ccc(OC)cc2)cc1", "max activity": "6.72% [at 1.35 µM]"}, {"smiles": "COc1ccc(-c2nc(CN(c3ccc(OC)cc3)S(=O)(=O)c3ccc(OC)cc3)c(C)o2)cc1", "max activity": "16.7% [at 5 µM]"}, {"smiles": "COc1ccc(-c2nc(CN(c3ccc(OC)cc3)S(=O)(=O)c3ccccc3)c(C)o2)cc1", "max activity": "21.2% [at 5 µM]"}, {"smiles": "COc1ccc(-c2nc(CN(c3ccc(OC)cc3)S(=O)(=O)c3ccc(C)cc3)c(C)o2)cc1", "max activity": "-10.7% [at 0.16 µM]"}, {"smiles": "Cc1oc(-c2ccccc2)nc1CN(c1ccccc1)S(=O)(=O)c1ccccc1", "max activity": "6.75% [at 2.6 µM]"}, {"smiles": "Cc1oc(-c2ccc(OC(C)C)cc2)nc1CN(c1ccccc1)S(=O)(=O)c1ccccc1", "max activity": "5.29%"}, {"smiles": "COc1ccc(S(=O)(=O)N2CCC[C@@H]2C(=O)NCCc2csc(C)n2)cc1", "max activity": "-6.98% [at 5 µM]"}, {"smiles": "CCc1ccccc1NC(=O)COc1nc(C)nc2ccccc12", "max activity": "-12.9% [at 2.6 µM]"}, {"smiles": "COCCNC(=O)C1(C)CCC(=O)N1CCc1c[nH]c2ccccc12", "note": "(stereo not drawn)", "max activity": "3.62%"}, {"smiles": "O=C(CC1N=C2c3ccccc3N=C(SCc3cccc(F)c3)N2C1=O)NCc1ccc2c(c1)OCO2", "note": "(stereo not drawn)", "max activity": "67.4%"}, {"smiles": "Cc1cccc(CN2CCC3(CC2)N=C(c2cccc(F)c2)C(=O)N3)c1", "max activity": "-7.22%"}, {"smiles": "Cc1cccc(-c2noc(-c3nnn(Cc4nc(-c5cccc(Cl)c5)oc4C)c3C)n2)c1", "max activity": "60.4%"}, {"smiles": "CCN1CC(C(=O)O)CN2CCN(C(=O)c3ccncc3F)CC2C1", "note": "(stereo not drawn)", "max activity": "5.55%"}, {"smiles": "COc1ccc(-c2nc(Nc3ccc(C(C)C)cc3)c3ccccc3n2)cc1", "max activity": "12% [at 5 µM]"}, {"smiles": "O=C(NCCc1csc(-c2ccccc2)n1)[C@H]1CSCN1C(=O)c1cccc(F)c1", "max activity": "-24.5%"}, {"smiles": "O=C(NCCc1csc(-c2ccccc2)n1)[C@H]1CCCN1C(=O)c1ccco1", "max activity": "-10.6% [at 0.16 µM]"}, {"smiles": "Cc1ccc(S(=O)(=O)N2CC[C@@H]3[C@H]2c2cc(-c4cccc(C(=O)N(C)C)c4)ccc2N[C@@H]3CO)cc1", "max activity": "21.6% [at 10 µM]"}, {"smiles": "O=C(Cc1ccccc1)N1CC[C@H]2[C@H](CO)Nc3ccc(C4=CCCCC4)cc3[C@H]21", "max activity": "30.4% [at 10 µM]"}, {"smiles": "COc1ccccc1-c1ccc2c(c1)[C@H]1[C@H](CCN1Cc1ccccc1F)[C@@H](CO)N2", "max activity": "11.2% [at 1.2 µM]"}, {"smiles": "CN(C)C(=O)c1cccc(-c2ccc3c(c2)[C@H]2[C@H](CCN2C(=O)Cc2ccccc2)[C@@H](CO)N3)c1", "max activity": "24.7% [at 5 µM]"}, {"smiles": "CCOc1ccc(C(=O)N2CCC3(CC2)Nc2cc(F)ccc2-n2cccc23)cc1", "max activity": "-6.53% [at 5 µM]"}, {"smiles": "Cc1cccc(OCC(=O)N2CCC3(CC2)Nc2ccc(C)c(C)c2-n2cccc23)c1", "max activity": "8.26% [at 0.16 µM]"}, {"smiles": "O=C(COc1ccc(Cl)cc1)N1CCC2(CC1)Nc1ccc(Cl)cc1-n1cccc12", "max activity": "3.74% [at 0.68 µM]"}, {"smiles": "O=C(COc1ccc(Cl)cc1)N1CCC2(CC1)Nc1cc(F)ccc1-n1cccc12", "max activity": "9.43% [at 0.16 µM]"}, {"smiles": "O=C(COc1ccccc1)N1CCC2(CC1)Nc1ccc(Cl)cc1-n1cccc12", "max activity": "8.01% [at 0.35 µM]"}, {"smiles": "Cc1nc2ccccc2n1CC(O)Cn1c2ccccc2c2ccccc21", "note": "(stereo not drawn)", "max activity": "28.9%"}, {"smiles": "CCOc1ccc(NC(=O)Nc2ccc(-c3nc(-c4ccc(C)cc4C)co3)cc2)cc1", "max activity": "21.2% [at 0.16 µM]"}, {"smiles": "CCc1ccc2c(c1)cc(S(=O)(=O)c1ccccc1)c(=O)n2CC(=O)NC1CCCCC1", "max activity": "-12.7% [at 1.35 µM]"}, {"smiles": "COc1ccccc1NC(=O)N1CCCCN2[C@H](CO)[C@@H](c3ccc(-c4cccc(C#N)c4)cc3)[C@H]2C1", "max activity": "24.8% [at 10 µM]"}, {"smiles": "N#Cc1cccc(-c2ccc([C@H]3[C@H]4CN(Cc5ccccc5F)CCCCN4[C@H]3CO)cc2)c1", "max activity": "26.6% [at 10 µM]"}, {"smiles": "Cc1cccc(Cn2c(CN3CCC(C(=O)N4CCCC4)CC3)cc3ccccc32)c1", "max activity": "-9.03% [at 0.35 µM]"}, {"smiles": "Cc1ccc(C2=NC3(CCN(CC(=O)Nc4ccccc4C(F)(F)F)CC3)NC2=O)cc1", "max activity": "-14.3% [at 0.35 µM]"}, {"smiles": "CN(C)c1ccc(-c2nc3c([nH]2)c(=O)n(C)c(=O)n3C)cc1", "max activity": "17.3% [at 10 µM]"}, {"smiles": "Cc1ccc(-c2coc(-c3ccc(NC(=O)Nc4cc(F)ccc4F)cc3)n2)c(C)c1", "max activity": "-9.54% [at 5 µM]"}, {"smiles": "COc1ccc(CN2CCC3(CC(n4cnnc4)CO3)C2)cc1", "note": "(stereo not drawn)", "max activity": "33.5%"}, {"smiles": "COc1ccc(CN2CCc3nc(SCc4nc(-c5ccccc5)oc4C)[nH]c(=O)c3C2)cc1", "max activity": "-18.7% [at 2.6 µM]"}, {"smiles": "COCCCN1CCc2nc(SCc3nc(-c4ccccc4)oc3C)[nH]c(=O)c2C1", "max activity": "21% [at 2.6 µM]"}, {"smiles": "COc1ccccc1CN1CCc2nc(SCc3nc(-c4cccc(C)c4)oc3C)[nH]c(=O)c2C1", "max activity": "14.5% [at 0.35 µM]"}, {"smiles": "COc1ccc(NC(=O)CN2CCC3(CC2)N=C(c2cccc(F)c2)C(=O)N3)cc1OC", "max activity": "28.6% [at 10 µM]"}, {"smiles": "COc1ccc(-c2nc(N(Cc3ccco3)C3CCCCC3)c3ccccc3n2)cc1", "max activity": "-11.5% [at 2.6 µM]"}, {"smiles": "CCCCN(Cc1ccco1)c1nc(-c2ccc(OC)cc2)nc2ccccc12", "max activity": "14.7% [at 0.35 µM]"}, {"smiles": "CCN(CCN(C)C)c1nc(-c2ccc(OC)cc2)nc2ccccc12", "max activity": "-29.5%"}, {"smiles": "COc1ccc(-c2nc(N(CCN(C)C)Cc3ccccc3)c3ccccc3n2)cc1", "max activity": "-20.1% [at 5 µM]"}, {"smiles": "CN(c1nc(-c2ccc(Cl)cc2)nc2ccccc12)C1CCCCC1", "max activity": "11.9% [at 0.68 µM]"}, {"smiles": "COc1ccc(-c2nc(NCCCN(Cc3ccco3)C3CCCC3)c3ccccc3n2)cc1", "max activity": "-19.2% [at 5 µM]"}, {"smiles": "CCCN(CCC)c1nc(-c2ccc(OC)cc2)nc2ccccc12", "max activity": "-8.92% [at 0.35 µM]"}, {"smiles": "COc1ccc(-c2nc(N(C)c3ccc(F)cc3)c3ccccc3n2)cc1", "max activity": "36%"}, {"smiles": "NC(=O)C1(N2CCCCC2)CCN(c2ccc(NC(=O)c3cccc(Cl)c3)cc2C(=O)O)CC1", "max activity": "1%"}, {"smiles": "Cc1ccc(-c2coc(-c3ccc(NC(=O)Nc4ccc(C)c(F)c4)cc3)n2)cc1", "max activity": "19.5% [at 10 µM]"}, {"smiles": "Cc1cc(C(F)(F)F)nn1CC(=O)N1CCCC1c1cc(C(C)C)no1", "note": "(stereo not drawn)", "max activity": "16% [at 2.6 µM]"}, {"smiles": "COc1cccc(CC(=O)N2CCC[C@@H]2C(=O)NCCc2csc(-c3ccccc3)n2)c1", "max activity": "18.6% [at 0.16 µM]"}, {"smiles": "Cc1ccc2c(c1C)-n1cccc1C1(CCN(C(=O)c3ccc(Br)o3)CC1)N2", "max activity": "9.35% [at 0.35 µM]"}, {"smiles": "COc1ccc(-c2nc(NCc3ccc(C)o3)c3ccccc3n2)cc1", "max activity": "-32.7% [at 1.35 µM]"}, {"smiles": "CCCCN(C)c1nc(-c2ccc(OC)cc2)nc2ccccc12", "max activity": "16.9% [at 0.35 µM]"}, {"smiles": "COc1ccc(-c2nc(N(C)Cc3ccccc3)c3ccccc3n2)cc1", "max activity": "21.9%"}, {"smiles": "COc1ccc(-c2nc(N(CC(C)C)CC(C)C)c3ccccc3n2)cc1", "max activity": "-12.7% [at 0.35 µM]"}, {"smiles": "CN(Cc1ccco1)c1nc(-c2ccc(Cl)cc2)nc2ccccc12", "max activity": "-31.8% [at 0.16 µM]"}, {"smiles": "Cc1ccc(-c2coc(-c3ccc(NC(=O)Nc4cc(C)cc(C)c4)cc3)n2)cc1", "max activity": "-13.8% [at 0.68 µM]"}, {"smiles": "CCc1nc(OCC(=O)Nc2cc(C)cc(C)c2)c2ccccc2n1", "max activity": "9.9% [at 10 µM]"}, {"smiles": "COc1ccc(S(=O)(=O)N(Cc2nc(-c3ccccc3)oc2C)c2ccccc2OC)cc1", "max activity": "-10.3% [at 5 µM]"}, {"smiles": "COc1ccccc1N(Cc1nc(-c2ccccc2)oc1C)S(=O)(=O)c1ccc(C)cc1", "max activity": "13.3% [at 0.16 µM]"}, {"smiles": "c1cnc(N2CCC(Oc3cnccn3)CC2)nc1", "max activity": "28.4% [at 10 µM]"}, {"smiles": "CCc1ccccc1NC(=O)Nc1ccc(-c2nc(-c3ccc(C)cc3)co2)cc1", "max activity": "-15.7% [at 0.68 µM]"}, {"smiles": "CCOc1ccc(CC(=O)N2CCC3(CC2)Nc2cc(OC)ccc2-n2cccc23)cc1OCC", "max activity": "-11.1% [at 10 µM]"}, {"smiles": "COc1ccc(CNc2nc(SCc3cc(=O)n4cc(Cl)ccc4n3)nc3ccccc23)cc1", "max activity": "14.6% [at 5 µM]"}, {"smiles": "COCC#Cc1ccc([C@@H]2[C@@H](CO)N3C(=O)CN(C(=O)c4ccncc4)C[C@@H]23)cc1", "max activity": "31.2%"}, {"smiles": "COCC#Cc1ccc([C@@H]2[C@@H](CO)N3C(=O)CN(C(=O)c4ccncc4)C[C@H]23)cc1", "max activity": "28.6%"}, {"smiles": "COCC#Cc1ccc([C@H]2[C@@H](CO)N3C(=O)CN(C(=O)C4CCCCC4)C[C@@H]23)cc1", "max activity": "51.9%"}, {"smiles": "COCC#Cc1ccc([C@@H]2[C@H]3CN(C(=O)C4CCCCC4)CC(=O)N3[C@H]2CO)cc1", "max activity": "27.9%"}]}]}
